# Cdc42 wt GTP: modulators (inhibitors or activators) of GTP binding to human Cdc42 wildtype | P60953 | GST-Cdc42 beads, Bodipy-GTP binding, flow cytometry; actives lie on both sides | percent activity (GTP binding), % at 10 µM | 190,000 tested, 0.2% active | AID 761;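 active means percent activity GTP binding at least 20 points away from the 100% baseline, either down as inhibitor or up as activator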;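 further: median bead fluorescence of bound Bodipy-FL-GTP at 100 nM; 0% = excess unlabeled GTP control and 100% = no compound control; below 100% means less GTP binding so inhibitor and above means activator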
# Target sequence (P60953 whole entry, looked up): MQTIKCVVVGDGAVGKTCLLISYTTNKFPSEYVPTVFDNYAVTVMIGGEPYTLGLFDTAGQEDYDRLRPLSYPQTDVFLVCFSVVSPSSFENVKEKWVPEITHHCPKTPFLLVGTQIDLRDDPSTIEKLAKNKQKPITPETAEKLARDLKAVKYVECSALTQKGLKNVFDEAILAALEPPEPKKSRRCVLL
# HRas wt GTP bind: human HRas wildtype GTP binding, change in either direction | GTP binding activity, % at 10 µM | GST-Ras wt beads, Bodipy-FL-GTP binding, flow cytometry; actives lie on both sides | AID 759 | 190,000 tested, 0.14% active;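 active means GTP binding activity at least 20% away from the 100% baseline, either lowered as inhibitor or raised as activator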;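 further: 0% = unlabeled GTP competition control and 100% = no-compound control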
# Target sequence (P01112 whole entry, looked up): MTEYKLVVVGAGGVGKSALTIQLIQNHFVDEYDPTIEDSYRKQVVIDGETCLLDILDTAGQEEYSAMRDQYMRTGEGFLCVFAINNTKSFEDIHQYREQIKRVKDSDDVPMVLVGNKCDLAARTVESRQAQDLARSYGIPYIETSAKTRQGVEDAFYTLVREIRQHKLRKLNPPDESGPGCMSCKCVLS
# Rac1 wt modul: human Rac1 wildtype GTP binding, inhibitors and activators; GST-Rac1 beads, fluorescent GTP binding, flow cytometry; actives lie on both sides; 0 = cold GTP competed, 100 = untreated; GTP binding activity (% of control), % at 10 µM; 190,000 tested, 0.27% active;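 active means GTP binding activity at least 20 points away from the 100% control level, either lower or higher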
# Rac1 act GTP bind: human Rac1 activated mutant GTP binding change; P63000; GST-Rac1 activated beads, fluorescent GTP binding, flow cytometry; actives lie on both sides; 100% means binding = to untreated wells; percent activity (GTP binding), % at 10 µM; 190,000 tested, 0.11% active;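 active means GTP binding at least 20 percentage points away from the 100% baseline, in either direction, so actives lie on both sides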
# Rab7 wt GTP bind: alters GTP binding to wildtype dog Rab7; GST-Rab7 beads, fluorescent GTP binding, flow cytometry; actives lie on both sides; untreated = 100%, excess cold GTP = 0%; GTP binding activity (percent of control), % at 10 µM; 190,000 tested, 0.055% active; AID 758;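 active means fluorescent GTP binding to Rab7 beads changed by at least 20 points from the 100% baseline, either direction, mostly lower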;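 further: median green fluorescence of bound Bodipy-FL-GTP per Rab7 bead population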
# Rab2 wt GTP: changes GTP binding to wildtype dog Rab2A, up or down | GST-Rab2 wt beads, Bodipy-GTP binding, flow cytometry | GTP binding activity, % at 10 µM | 190,000 tested, 0.19% active | AID 760;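 active means GTP binding activity at least 20 points away from 100%, either lowered or raised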;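 further: 0% = beads with excess unlabeled GTP and 100% = no-compound control corrected for plate trend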
# Active calls of the source: *; [ ] = dose if it differs, or a comment. Sampled rows, rich in hits. Any-hit rate of the full collection: about 0.37%.
SMILES,Cdc42 wt GTP,HRas wt GTP bind,Rac1 wt modul,Rac1 act GTP bind,Rab7 wt GTP bind,Rab2 wt GTP
COc1cc(/C=C(/C#N)c2nc3ccccc3[nH]2)ccc1OCc1ccc(C(=O)O)o1,78.0*,78.0*,85.0,87.0,94.0,77.0*
Cc1noc(C)c1COc1ccc(C(=O)OCC(=O)NCc2ccccc2Cl)cc1,100.0,99.0,102.0,98.0,104.0,96.0
CC(=O)Nc1ccc(NC(=O)C(OC(=O)c2ccccc2)C(OC(=O)c2ccccc2)C(=O)O)cc1 (stereo not given),92.0,94.0,98.0,93.0,103.0,95.0
Cc1ccc(/C=C/C(=O)c2ccccc(=O)c2O)cc1C,78.0*,84.0,82.0,74.0*,87.0,81.0
O=C(CSc1ccc2nnc(-c3ccccn3)n2n1)Nc1nccs1,65.0*,68.0*,54.0*,73.0*,80.0,62.0*
C/C(=N\N(c1ccccc1)c1ccccc1)c1ccco1,98.0,95.0,95.0,96.0,94.0,97.0
COc1ccc(/C=N/NC(=O)CN(Cc2ccccc2)S(=O)(=O)c2ccc3c(c2)OCCO3)cc1,95.0,91.0,89.0,94.0,92.0,88.0
COc1ccc(-n2c(C)cc(C(=O)Cn3nc(C(=O)O)c4ccccc4c3=O)c2C)cc1,83.0,88.0,83.0,84.0,89.0,81.0
COC(=O)CN(C#N)c1nc(NC(C)C)nc(NC(C)C)n1,102.0,100.0,100.0,96.0,107.0,101.0
CC(=O)c1cc2c(cc1NC(=O)c1cccc(S(=O)(=O)N3CCN(C)CC3)c1)OCO2,83.0,84.0,78.0*,89.0,98.0,82.0
N#CC(c1ccc(Cl)nn1)c1ccc(Cl)cc1Cl (stereo not given),112.0,108.0,121.0*[activator],99.0,105.0,108.0
COc1ccc(N2CCN(C(=O)CSc3nnc(NC(=O)C4CCC4)s3)CC2)cc1,101.0,102.0,103.0,97.0,103.0,101.0
O=C(NNc1nc2c(F)cccc2s1)c1cc(=O)c2ccccc2o1,81.0,86.0,84.0,76.0*,100.0,83.0
CN(c1ccc(OCC(=O)NCc2cccnc2)cc1)S(=O)(=O)c1ccc(Cl)cc1,98.0,98.0,100.0,97.0,105.0,98.0
CC(C)=C1C2CCC1C1C(=O)N(c3nc(-c4ccccc4)c(C)s3)C(=O)C21 (stereo not given),101.0,100.0,103.0,98.0,97.0,100.0
COc1ccc(CC(=O)Nc2ccc(C(=O)Nc3nccs3)cc2)cc1OC,73.0*,77.0*,82.0,89.0,94.0,73.0*
COc1cccc(CC2(CO)CCCN(Cc3ccc(CN4CCCCC4)s3)C2)c1 (stereo not given),99.0,101.0,102.0,99.0,100.0,100.0
O=C(NC1CCNCC1)C1CC1,100.0,99.0,96.0,96.0,103.0,100.0
Cn1c(=O)n(Cc2ccc(F)cc2)c(=O)c2c1nc1n2CCN1Cc1ccco1,80.0,81.0,75.0*,89.0,92.0,77.0*
COc1ccc(S(=O)(=O)N2CCOCC2)cc1NC(=O)CSc1nnc(C2CC2)n1N,95.0,96.0,99.0,96.0,95.0,96.0
CCCc1nc2ccccc2n1Cc1ccccc1OC,100.0,98.0,101.0,96.0,99.0,96.0
CC1CCN(c2ncccc2C(=O)O)CC1,141.0*[activator],128.0*[activator],156.0*[activator],129.0*[activator],125.0*[activator],130.0*[activator]
Cc1c([N+](=O)[O-])cc(C(=O)Oc2cccc(C(=S)N3CCOCC3)c2)cc1[N+](=O)[O-],96.0,100.0,102.0,95.0,111.0,103.0
COCc1cc(C)nc(N/N=C/c2ccc(-c3ccc(C(=O)O)c(Cl)c3)o2)c1C#N,73.0*,78.0*,67.0*,86.0,97.0,77.0*
COc1ccc(-c2nnc(CSc3nc4ccccc4c(=O)n3C)o2)cc1OC,104.0,107.0,120.0*[activator],104.0,106.0,106.0
O=[N+]([O-])/C=C\c1ccc(N2CCCC2)c(F)c1,95.0,98.0,96.0,93.0,106.0,98.0
COc1cc(/C=N/Nc2ccc(F)cc2F)cc(OC)c1OC,98.0,99.0,101.0,97.0,99.0,97.0

# From PubChem BioAssay
